Measured values reported in PubChem BioAssay AID1159580 (chemical genetic matrix, 2015).
“And” between values parts separate entries of the source, which are not always exact repeats. Identical values can stand only once. Among all 5,500 compounds or so, about 2,000 (36%) were called active. About 18% were inconclusive and are not listed. Cut-off read from the data, not from the text of the source: active = normalized growth mostly below about 0.91 (no sharp cut-off); inconclusive = no clear call, values can overlap the other calls; inactive = mostly above about 0.92. Some of the results follow.

Test: chemical genetic growth profiling, strain panel (AID 1159580);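 note: tested at 20 µM; growth read once vehicle control cultures reached saturation at 30 °C; 1 = growth at the plate median or of vehicle wells; lower values mean less growth of the strain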
Details: S. cerevisiae deletion strains, growth OD

Measured: normalized growth

Cc1ccc(C)c(OCCCC(C)(C)C(=O)O)c1
0.95 (inactive) and 0.784 (active): locus YHR030C, strain SLT2, stronger effect = lower value
0.819 (inactive) and 0.823 (active): locus YJL095W, strain BCK1, stronger effect = lower value
active: locus YCL029C, strain bik1, stronger effect = lower value 0.894 | locus YDL035C, strain GPR1, stronger effect = lower value 0.845 | locus YDL185W, strain tfp1, stronger effect = lower value 0.309 | locus YDR101C, strain arx1, stronger effect = lower value 0.872 | locus YDR137W, strain rgp1, stronger effect = lower value 0.699 | locus YDR162C, strain NBP2, stronger effect = lower value 0.832 | locus YDR318W, strain mcm21, stronger effect = lower value 0.866 | locus YDR388W, stronger effect = lower value 0.874 | locus YDR392W, strain spt3, stronger effect = lower value 0.58 | locus YDR502C, strain sam2, stronger effect = lower value 0.852 | locus YGL078C, strain dbp3, stronger effect = lower value 0.485 | locus YGL086W, strain mad1, stronger effect = lower value 0.877 | locus YHR079C, strain IRE1 (second series), stronger effect = lower value 0.869 | locus YHR079C, strain IRE1, stronger effect = lower value 0.833 | locus YIL125W, strain kgd1, stronger effect = lower value 0.356 | locus YJL129C, strain trk1, stronger effect = lower value 0.857
inactive: locus YAL021C, strain ccr4, stronger effect = lower value 0.986 | locus YAL026C, strain drs2, stronger effect = lower value 0.919 | locus YAL030W, strain snc1, stronger effect = lower value 0.981 | locus YBL061C, strain skt5, stronger effect = lower value 0.975 | locus YBR009C, strain hhf1, stronger effect = lower value 0.957 | locus YBR021W, strain FUR4, stronger effect = lower value 0.926 | locus YBR023C, strain chs3, stronger effect = lower value 0.964 | locus YBR171W, strain sec66, stronger effect = lower value 0.948 | locus YBR229C, strain ROT2, stronger effect = lower value 0.939 | locus YBR231C, strain swc5, stronger effect = lower value 0.986 | locus YBR279W, strain paf1, stronger effect = lower value 0.983 | locus YCL011C, strain gbp2, stronger effect = lower value 0.978 | locus YCL016C, strain dcc1, stronger effect = lower value 0.949 | locus YCL061C, strain MRC1, stronger effect = lower value 0.968 | locus YCL069W, strain vba3, stronger effect = lower value 0.987 | locus YCR088W, strain abp1, stronger effect = lower value 0.982 | locus YDL005C, strain med2, stronger effect = lower value 0.982 | locus YDL040C, strain nat1, stronger effect = lower value 0.987 | locus YDL074C, strain BRE1, stronger effect = lower value 0.858 | locus YDL101C, strain DUN1, stronger effect = lower value 0.975 | locus YDL192W, strain arf1, stronger effect = lower value 0.931 | locus YDR001C, strain nth1, stronger effect = lower value 0.973 | locus YDR069C, strain doa4, stronger effect = lower value 0.987 | locus YDR159W, strain sac3, stronger effect = lower value 0.962 | locus YDR195W, strain ref2 1.1 | locus YDR297W, strain sur2, stronger effect = lower value 0.992 | locus YDR334W, strain swr1, stronger effect = lower value 0.99 | locus YDR335W, strain msn5, stronger effect = lower value 0.989 | locus YEL003W, strain gim4, stronger effect = lower value 0.97 | locus YEL037C, strain rad23, stronger effect = lower value 0.979 | locus YEL061C, strain CIN8 (second series), stronger effect = lower value 0.98 | locus YEL061C, strain CIN8, stronger effect = lower value 0.943 | locus YER015W, strain faa2, stronger effect = lower value 1.01 | locus YER016W, strain bim1, stronger effect = lower value 0.976 | locus YER110C, stronger effect = lower value 0.937 | locus YER111C, strain swi4, stronger effect = lower value 0.981 | locus YER155C, strain BEM2 (second series), stronger effect = lower value 1.03 | locus YER155C, strain BEM2, stronger effect = lower value 0.939 | locus YER167W, strain BCK2, stronger effect = lower value 0.959 | locus YFR010W, strain ubp6, stronger effect = lower value 0.991 | locus YGL167C, strain pmr1, stronger effect = lower value 0.963 | locus YGL173C, strain kem1, stronger effect = lower value 0.955 | locus YGL227W, strain vid30, stronger effect = lower value 0.984 | locus YGL240W, strain doc1, stronger effect = lower value 0.999 | locus YGL248W, strain PDE1, stronger effect = lower value 0.914 | locus YGL253W, strain hxk2, stronger effect = lower value 0.975 | locus YGR135W, strain pre9, stronger effect = lower value 0.895 | locus YGR252W, strain gcn5, stronger effect = lower value 0.794 | locus YHR013C, strain ard1, stronger effect = lower value 1.02 | locus YHR027C, strain rpn1, stronger effect = lower value 0.983 | locus YHR094C, strain hxt1, stronger effect = lower value 0.941 | locus YHR129C, strain ARP1, stronger effect = lower value 0.945 | locus YHR142W, strain chs7, stronger effect = lower value 0.957 | locus YHR200W, strain rpn10, stronger effect = lower value 0.924 | locus YIL066C, strain RNR3, stronger effect = lower value 0.936 | locus YIL073C, strain SPO22, stronger effect = lower value 0.891 | locus YIR030C, strain dcg1, stronger effect = lower value 0.931 | locus YJL092W, strain hpr5, stronger effect = lower value 0.979 | locus YJL095W, strain BCK1 (second series), stronger effect = lower value 0.983 | locus YJL115W, strain asf1, stronger effect = lower value 1 | locus YJL134W, strain LCB3, stronger effect = lower value 0.938 | locus YJL154C, strain vps35, stronger effect = lower value 0.994 | locus YJL164C, strain tpk1, stronger effect = lower value 0.979 | locus YJL166W, strain qcr8, stronger effect = lower value 0.975 | locus YJL168C, strain set2, stronger effect = lower value 0.941 | locus YJL187C, strain SWE1 (second series), stronger effect = lower value 0.942 | locus YJL187C, strain SWE1, stronger effect = lower value 0.985 | locus YJR043C, strain POL32, stronger effect = lower value 0.935
